Measurements from PubChem BioAssay.
Unmarked numbers belong to inactive results. Active and inactive are the calls of the source.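 The calls were made as follows, unless noted: active = mean inhibition above 46.68%, the untreated control wells mean plus 3 SD; inactive = the rest.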

Columns and labels:
[1] = target: Nuclear receptor coactivator 1 (Homo sapiens) (UniProt Q15788); assay: NCOA1 GAL4-fusion reporter inhibition – cell-based, luminescence, quadruplicate, confirmation (AID 588820); details: HEK293 GAL4-SRC1 luciferase reporter, at 3.6 µM, active compounds read high;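 also: 0% = DMSO wells and 100% = gossypol 36 µM treated wells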
Sequence of Nuclear receptor coactivator 1 (Homo sapiens) (Q15788 whole entry, looked up, the tested form may be a part): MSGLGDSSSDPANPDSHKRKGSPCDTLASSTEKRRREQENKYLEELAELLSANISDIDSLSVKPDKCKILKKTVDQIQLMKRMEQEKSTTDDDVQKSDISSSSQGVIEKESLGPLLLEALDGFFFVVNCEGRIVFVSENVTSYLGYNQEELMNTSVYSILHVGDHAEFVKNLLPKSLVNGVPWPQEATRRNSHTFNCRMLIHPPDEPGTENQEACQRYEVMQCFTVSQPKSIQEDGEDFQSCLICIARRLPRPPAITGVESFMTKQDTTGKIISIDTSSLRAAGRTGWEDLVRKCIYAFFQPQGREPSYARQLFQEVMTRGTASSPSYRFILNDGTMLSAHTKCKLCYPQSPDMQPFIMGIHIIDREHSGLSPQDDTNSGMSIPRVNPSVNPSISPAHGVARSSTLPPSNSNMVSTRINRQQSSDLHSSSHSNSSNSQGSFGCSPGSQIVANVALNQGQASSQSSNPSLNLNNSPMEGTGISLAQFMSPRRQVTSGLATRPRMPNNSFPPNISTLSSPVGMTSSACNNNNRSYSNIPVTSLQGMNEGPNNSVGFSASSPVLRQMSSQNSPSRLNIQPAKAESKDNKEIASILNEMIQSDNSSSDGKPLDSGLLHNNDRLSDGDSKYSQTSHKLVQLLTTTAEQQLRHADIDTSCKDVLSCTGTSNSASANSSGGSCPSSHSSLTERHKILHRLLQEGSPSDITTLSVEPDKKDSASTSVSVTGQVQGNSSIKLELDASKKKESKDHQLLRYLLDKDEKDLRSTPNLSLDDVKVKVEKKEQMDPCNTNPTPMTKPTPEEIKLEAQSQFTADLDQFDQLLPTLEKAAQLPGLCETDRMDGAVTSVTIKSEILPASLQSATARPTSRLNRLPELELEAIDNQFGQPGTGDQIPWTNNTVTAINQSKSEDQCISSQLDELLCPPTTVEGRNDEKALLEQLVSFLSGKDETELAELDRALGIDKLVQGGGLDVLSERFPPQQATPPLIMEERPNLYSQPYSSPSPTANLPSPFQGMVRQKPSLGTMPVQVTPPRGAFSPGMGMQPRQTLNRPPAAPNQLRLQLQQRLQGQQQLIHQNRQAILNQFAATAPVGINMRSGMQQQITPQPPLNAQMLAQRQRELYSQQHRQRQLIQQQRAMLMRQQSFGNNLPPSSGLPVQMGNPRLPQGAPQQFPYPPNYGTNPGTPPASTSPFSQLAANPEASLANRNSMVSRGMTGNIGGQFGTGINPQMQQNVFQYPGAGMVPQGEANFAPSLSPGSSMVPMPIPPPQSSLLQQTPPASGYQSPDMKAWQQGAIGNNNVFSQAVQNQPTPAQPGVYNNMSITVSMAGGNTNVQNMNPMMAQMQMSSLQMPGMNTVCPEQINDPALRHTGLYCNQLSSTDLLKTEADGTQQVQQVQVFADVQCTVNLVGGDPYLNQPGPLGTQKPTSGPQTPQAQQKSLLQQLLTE

[2] = repression of VP16-driven luciferase reporter – cell-based, luminescence, high throughput, counter-screen for SRC1 inhibitor project (AID 588824; in the data active = inhibition above about 25%); details: cell-based VP16 transactivation luciferase luminescence; at 3.6 µM; active compounds read high
[3] = StAR promoter reporter inhibitors, counter-screen for LRH-1 inverse agonist project, cell-based, luminescence, high throughput (AID 651611; in the data active = inhibition above about 28%); details: StAR promoter luciferase reporter counterscreen, at 3.6 µM, active compounds read high
[4] = target: Nuclear receptor subfamily 5 group A member 2 (Homo sapiens) (UniProt O00482); assay: NR5A2 activity suppression in reporter cells – cell-based, luminescence, confirmation (AID 651613; in the data active = inhibition above about 42%;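 also: HEK293T cells co-transfected with LRH-1 and StAR promoter luciferase reporter; 0% = vehicle wells and 100% = parental cells lacking receptor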); details: cell-based LRH-1 luciferase reporter, inverse agonism; at 3.6 µM; active compounds read high
Sequence of Nuclear receptor subfamily 5 group A member 2 (Homo sapiens) (O00482 whole entry, looked up): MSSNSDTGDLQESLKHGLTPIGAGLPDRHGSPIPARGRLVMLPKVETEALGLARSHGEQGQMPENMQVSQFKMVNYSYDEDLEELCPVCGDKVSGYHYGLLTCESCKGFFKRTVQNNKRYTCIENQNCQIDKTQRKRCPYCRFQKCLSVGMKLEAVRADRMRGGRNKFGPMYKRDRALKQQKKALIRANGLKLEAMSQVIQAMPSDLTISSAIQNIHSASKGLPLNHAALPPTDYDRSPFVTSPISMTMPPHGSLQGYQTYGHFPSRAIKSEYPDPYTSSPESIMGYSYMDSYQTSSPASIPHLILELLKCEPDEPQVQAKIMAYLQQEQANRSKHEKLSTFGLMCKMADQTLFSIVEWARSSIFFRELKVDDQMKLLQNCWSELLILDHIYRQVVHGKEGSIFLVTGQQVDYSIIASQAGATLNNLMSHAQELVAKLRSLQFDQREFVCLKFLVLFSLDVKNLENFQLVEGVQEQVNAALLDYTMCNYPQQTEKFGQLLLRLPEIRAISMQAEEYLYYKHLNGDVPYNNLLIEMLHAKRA

[5] = target: Steroidogenic factor 1 (Homo sapiens) (UniProt Q13285); assay: inverse agonism at SF1 nuclear receptor – cell-based, luminescence, high throughput, counter-screen for LRH-1 inverse agonist project (AID 651614; in the data active = inhibition above about 44%;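 also: cells cotransfected with StAR promoter reporter and SF1 expression vector; 0% = vehicle on cells with receptor and 100% = vehicle on cells lacking receptor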); details: cell-based SF1 luciferase reporter, at 3.6 µM, active compounds read high
Sequence of Steroidogenic factor 1 (Homo sapiens) (Q13285 whole entry, looked up, the tested form may be a part): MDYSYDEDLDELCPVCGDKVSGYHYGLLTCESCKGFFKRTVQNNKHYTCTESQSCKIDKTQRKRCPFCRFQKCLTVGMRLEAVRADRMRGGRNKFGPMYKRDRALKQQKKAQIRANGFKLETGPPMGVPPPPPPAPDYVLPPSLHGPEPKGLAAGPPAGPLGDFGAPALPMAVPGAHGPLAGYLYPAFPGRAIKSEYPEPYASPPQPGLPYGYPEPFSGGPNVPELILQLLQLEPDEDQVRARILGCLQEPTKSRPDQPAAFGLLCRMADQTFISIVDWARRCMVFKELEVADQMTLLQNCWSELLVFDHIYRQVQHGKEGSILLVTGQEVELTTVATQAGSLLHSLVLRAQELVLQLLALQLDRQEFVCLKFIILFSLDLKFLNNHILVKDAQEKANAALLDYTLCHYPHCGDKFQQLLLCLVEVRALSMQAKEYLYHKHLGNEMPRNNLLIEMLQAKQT

[6] = compounds suppressing VP16-driven luciferase signal – cell-based, luminescence, high throughput, counter-screen for LRH-1 inverse agonist project (AID 651615; in the data active = inhibition above about 33%); details: Gal4-VP16 luciferase reporter cells, at 3.6 µM, active compounds read high

| SMILES | inhibition [1] | inhibition [2] | inhibition [3] | inhibition [4] | inhibition [5] | inhibition [6] |
| --- | --- | --- | --- | --- | --- | --- |
| Cc1ccc2c(c1)c(/C=C/c1cc[n+](C)cc1)c(C)n2C | 32.9% | 57.1% (active) | 59.6% (active) | 91.4% (active) | 81.1% (active) | 80% (active) |
| CC(=O)Nc1ccc(Nc2c3ccccc3nc3ccccc23)cc1 | 22.8% | 39.4% (active) | 62.5% (active) | 106% (active) | 69.6% (active) | 72.8% (active) |
| Cc1ccc(S(=O)(=O)CC2CSc3nc4ccccc4n32)cc1 (configuration not stated) | -13.8% | 33.3% (active) | 22.6% | 65.3% (active) | 54.6% (active) | 50.7% (active) |
| CCOC(=O)c1cc(C#N)c(N2CCN(C(=O)c3cccc(C(F)(F)F)c3)CC2)nc1C(F)(F)F | 15.6% | 29.2% (active) | 15.5% | 48.8% (active) | 51.3% (active) | 32.3% (active) |
| COCCn1c(SCCCC(=O)c2ccc(Br)cc2)nnc1-c1ccncc1 | -2.26% | 25.2% | 6.33% | 44.3% (active) | 46% (active) | 44.7% (active) |
| Cc1ccc(Oc2ccc(OCC(=O)Nc3ccncc3)cc2)cc1 | -33.1% | 41.3% (active) | 35.7% (active) | 79.2% (active) | 70.5% (active) | 51% (active) |
| COc1ccc(CC(=O)Nc2cccc(S(=O)(=O)N3CCCCCC3)c2)cc1OC | -18.9% | 33% (active) | 20.2% | 65.6% (active) | 53.4% (active) | 49.3% (active) |
